This note sets out measurements from PubChem BioAssay.

Results filed as inconclusive are left out. The source made the active and inactive calls.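 Rule for the calls: active = viability at or below 27.92% in each of two runs, the all-compound median minus 4 SD; inconclusive = no clear call, values can overlap the other calls; inactive = the rest.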

This experiment in a line: viability of PTEN-null HCT116 cells – cell-based, HCT116 clonal line, CellTiter-Glo, pilot screen (AID 824).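 Note: 0% = 20 µM Hyamine control and 100% = vehicle cell control.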 Particulars: HCT116 PTEN-deleted viability, 60 h, at 10 µM, hits give low values.
Regarding `Cc1ccc(CNC(=O)C2CCCN(S(=O)(=O)c3cnc[nH]3)C2)cc1` (stereo unspecified), the viability – broadly, a read-out of living cells in per cent, often relative to untreated cells – is 102% (inactive).
With `COc1cc2c(cc1OC)C(c1ccc(C)o1)CC(=O)N2` (stereo unspecified), the viability was 78.2% (inactive).
For the compound `COc1ccc(S(=O)(=O)Nc2ccc(F)c(Cl)c2)cc1OC`, the viability was 87.6% (inactive).
As for `O=C(OCCN(CCOC(=O)c1ccncc1)S(=O)(=O)c1cccs1)c1ccncc1`, the viability is 97% (inactive).
On to `N#CCCN(Cc1cccnc1)C(=O)Nc1ccc(Cl)c(Cl)c1`, for which the viability was 102% (inactive).
As to `NC(=O)CN1C(=O)C(O)(CC(=O)c2ccccc2O)c2ccccc21` (stereo unspecified), the viability was 93.9% (inactive).
With `CCCOc1ccc(C2C(C(=O)OC)=CN(CCOC)C=C2C(=O)OC)cc1`, the viability was 84.4% (inactive).
`C(=N\c1c(-c2ccccc2)nc2n1CCS2)/c1ccccc1`: the viability was 90.2% (inactive).
Turning to `COC(=O)c1cn(NC(=O)C2CCCO2)c(=O)c2ccccc12` (stereo unspecified), the viability is 98.8% (inactive).
As to `CCN1CCN(C(=O)C2CC(c3ccc(F)cc3)=NO2)CC1` (stereo unspecified), the viability is 102% (inactive).
On to `CCOC(=O)C1CCN(Cc2ccc(OC)c(C)c2OC)CC1`, for which the viability was 80.3% (inactive).
Regarding `Cn1c(NC(=O)c2ccccc2NC(=O)C(C)(C)C)nc2ccccc21`, the viability is 55.1% (inactive).
To `Cc1cccc(CN2CCC(CNC(=O)C3CCCN(S(=O)(=O)c4cnc[nH]4)C3)CC2)c1` (stereo unspecified) belongs 106% (inactive).
In the case of `CC1CC(NC(=O)c2cnc3n(c2=O)CCS3)CC(C)(C)C1` (stereo unspecified), the viability was 90% (inactive).
As for `CC1CCCN(S(=O)(=O)c2coc(C(N)=O)c2)C1` (stereo unspecified), the figure is 99.5% (inactive); as for `O=C(NCc1ccc2c(c1)OCO2)C1CCCN(S(=O)(=O)c2cccc3cccnc23)C1` (stereo unspecified), 80.7% (inactive).
